# Screens deposited in PubChem by National Center for Advancing Translational Sciences (NCATS).
# Sampled rows, rich in hits. Any-hit rate of the full collection: about 19%.
# TDP1 cell noCPT = qHTS for Inhibitors of human tyrosyl-DNA phosphodiesterase 1 (TDP1): qHTS in cells in absence of CPT; DT40 Tdp1-/- hTDP1 cells, no CPT, ATP luminescence, 48 h; Potency, µM (doses to about 46.2 µM), actives largely listed as inhibitors; actives 15% (n = 420,000); note: nearly all actives have a fitted effect of over 55% in size
#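 Seeded 400 DT40-hTDP1 cells/well (vehicle DMSO, no 20 nM CPT); pinned compounds; ≥48 hr at 37 °C; CellTiter-Glo luminescence as viability measure.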
# IL-1B inflam inh = blocks inflammasome-driven IL-1 beta release | THP-1 LPS/ATP IL-1B secretion, AlphaLISA, 16 h; hits give low values | activity change, % at 57.5 µM | actives 4.7% (n = 360,000) | AID 743279; in the data active = activity change below about -50%; inconclusive = mostly about -30% to -49%
#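 THP-1 cells pretreated 1 hr with compounds (up to 57.5 uM final), then stimulated with LPS (250 ng/mL final) plus ATP (1.25 mM final); secreted IL-1B measured by AlphaLISA after 16 hr, decreased signal indicating inhibition.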
# HT1080NT lethal = kills 2HG-producing HT-1080-NT fibrosarcoma cells. Potency, µM (top dose mostly 46.1 µM), hits mostly cytotoxic. actives 1.6% (n = 360,000). HT-1080-NT fibrosarcoma viability, CellTiter-Glo ATP luminescence, 48 h. AID 686970;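 note: NT is the 2HG producing partner of a matched IDH1 knockdown line; nearly all actives have a fitted effect of over 55% in size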
#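 Compounds were tested in concentration-response format on HT-1080-NT cells for 48 hours at 37 degrees C. Cell viability came from CellTiter-Glo luminescence; curves were classified by r2, response magnitude and activity.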
# HT1080 IDH1KD tx = toxicity to HT-1080 IDH1 knockdown cells (counter line); HT-1080 IDH1 knockdown viability, ATP luminescence, 48 h; Potency, µM (doses to about 46.1 µM), most hits filed as cytotoxic; actives 2% (n = 360,000); AID 686971
#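 After a 2 h attachment period, IDH1KD HT-1080 cells took pin-transferred compound for 48 h at 37 °C; ATP-based luminescence after 10 min room-temperature reagent incubation reported viability.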
# DT40 TDP1 CPT = DT40-hTDP1 cell growth loss with CPT. actives 12% (n = 420,000). Potency, µM (titrated, usually from 46.2 µM), most hits filed as inhibitors. chicken DT40 Tdp1-/-;hTDP1 cells + 20 nM CPT, ATP luminescence, 48 h. AID 686979; note: nearly all actives have a fitted effect of over 55% in size
#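 Cell growth measured by CellTiter-Glo luminescence after a minimum 48 h, 37 C compound exposure with 20 nM CPT in Tdp1-knockout DT40 cells stably expressing hTDP1, seeded 400/well; qHTS titration format.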
# Numbers stand for hits; – = inactive; ? = inconclusive; · = no result shown; ! = not confirmed by another sample. Unless noted, calls come from the whole dose curve; as a rule, active = well fitted curve in the direction sought with a large enough effect; inconclusive = small, poorly fitted or top-dose-only effect, or another doubt; inactive = no such curve, though single readings can be large; an effect the other way counts as inactive or inconclusive.
SMILES,TDP1 cell noCPT,IL-1B inflam inh,HT1080NT lethal,HT1080 IDH1KD tx,DT40 TDP1 CPT
CCNC(=O)C1(C)CCCN(C(=O)c2cc3ccccc3s2)C1 (stereo not drawn),–,–,–,–,–
Cc1ccc(-c2cc(C(=O)N3CCN(C(=O)c4ccco4)CC3)[nH]n2)c(C)c1,–,–,–,–,–
COc1ccc(-n2nc([N+](=O)[O-])c(=NCc3ccc4c(c3)OCO4)n2O)cc1,18µM,?,–,–,?
COc1ccc(C(=O)C(=O)N2CCN(c3ccccc3F)CC2)cc1,?,–,–,–,?
CC1CCCCC1NC(=O)CN(C)S(=O)(=O)c1ccc2c(c1)CCC(=O)N2 (stereo not drawn),–,–,–,–,–
CCn1c2ccccc2c2cc(NC(=O)Cc3ccc(S(=O)(=O)N4CCOCC4)s3)ccc21,?,–,–,?,?
CN(C)CCNC(=O)/C(=C/c1ccc(-c2ccc(Cl)cc2)o1)NC(=O)c1ccccc1,?,-93.1,–,–,?
Cc1cccc(C(=O)Nc2cc3c(cc2N2CCCCC2)n(C)c(=O)c(=O)n3C)c1,–,·,·,·,–
COc1ccccc1C1CC(=O)N(c2cccc(C(F)(F)F)c2)C2=C1C(=O)OC2 (stereo not drawn),?,·,·,·,8.2µM
CCOC(=O)C1CCCN(C(=O)c2ccc3c(c2)sc2nc(-c4ccc(C)cc4C)cn23)C1 (stereo not drawn),18.4µM,·,·,·,16.4µM
COc1cc(C(=O)/C=C/c2cccnc2)c([N+](=O)[O-])cc1OC,5.8µM,-99.8,?,?,5.17µM
CCC(C(=O)NCCc1ccc(C)cc1)n1nc(C)c2c(C)n(-c3ccccc3)nc2c1=O (stereo not drawn),–,–,–,–,?
Cc1cc(-c2csc(NC(=O)c3cc4ccccc4o3)n2)c(C)n1C,?,–,–,–,?
COc1ccc(OC)c(CNC(=O)CCc2c(C)nc3c(c2C)c(=O)n(C)c(=O)n3C)c1,?,·,·,·,–
COc1ccc(CNC(=O)Nc2cn(CC(C)C)c(=O)c3ccccc23)c(OC)c1,?,·,·,·,–
Nc1nc(SCCO)[nH]c(=O)c1NC(=O)c1ccccc1F,–,–,?,–,–
O=C(c1csnn1)N1CCC2(CC1)CCN(c1ccccn1)CC2,?,·,·,·,–
O=C(CSC1=NCCS1)N1N=C(c2cccs2)CC1c1ccc(F)cc1 (stereo not drawn),?,-65.7,–,–,?
Oc1ccc(NCc2ccccc2OCc2ccc(Cl)cc2)cc1,20.6µM,·,·,·,29.1µM
COC(=O)[C@@]1(Cc2ccc(F)cc2)[C@H]2c3cc(C(=O)N(C)C)n(CC4CC4)c3C[C@H]2CN1C(=O)c1ccccc1,18.4µM,–,?,–,?
CC[C@H]1C(=O)[C@@H](Cc2ccccc2)[C@@H]2CCN3C(=O)CCC[C@H]1[C@H]23,–,–,–,–,–
CCCCN(CC)C(=O)CSc1nc2n[nH]c(C)c2c(=N)n1-c1ccc(CC)cc1,5.2µM,·,·,·,10µM
O=[N+]([O-])c1cccc(CSc2nnc(Cc3ccccc3)n2-c2ccc(F)cc2)c1,?,–,–,–,18µM
COc1cccc([C@@H]2Oc3ccc(Br)cc3C(=O)[C@H]2OC(=O)NC2CCCC2)c1,?,-61,–,?,?
O=C(NCCCN1CCCC1)c1cc2c(Cl)nc3ccccc3c2s1,12µM,·,?,21µM,15µM
SMILES,TDP1 cell noCPT,IL-1B inflam inh,HT1080NT lethal,HT1080 IDH1KD tx,DT40 TDP1 CPT
CN(C(=O)CN1C(=O)/C(=C/c2ccccc2Cl)SC1=S)C1CCS(=O)(=O)C1 (stereo not drawn),?,?,–,–,16.4µM
CCOc1ccc(NC(=O)C2CCN(C(=O)C3CC(=O)N(c4ccc(C)cc4)C3)CC2)cc1 (stereo not drawn),?,–,–,–,–
Cn1ccnc1SCC(=O)Nc1nc2c(F)c(F)c(F)cc2s1,?,–,–,–,?
CC(=O)Nc1ccc(S(=O)(=O)N2CCN(c3cc(C)ccc3C)CC2)cc1,?,–,–,–,16µM
C1CCC(c2nn3c(-c4n[nH]c5c4CCC5)nnc3s2)CC1,?,?,–,–,?
COc1cc2c(=O)c(C(=O)c3ccc(C)c(C)c3)cn(Cc3ccccc3)c2cc1OC,?,·,·,·,14.6µM
Cc1noc(C)c1S(=O)(=O)N1CCN(C(c2ccccc2)c2ccc(Cl)cc2)CC1 (stereo not drawn),13µM,–,–,–,?
